Source: publication PMC5540273 (PLoS ONE, 2017)

What was measured:
Conditions in all cases: concentration: 1 μM, replicates: in singlicate; n = 1
[1] = tested on: MAST1
[2] = tested on: T1, MEK1
T1 construct: gene MAP2K1

[3] = tested on: T2, MEK2
T2 construct: gene MAP2K2

[4] = tested on: T3, MEK3
T3 construct: gene MAP2K3

[5] = tested on: T4, MEK4
T4 construct: gene MAP2K4

[6] = tested on: T5, MEK5
T5 construct: gene MAP2K5

[7] = tested on: T6, MEK6
T6 construct: gene MAP2K6

[8] = tested on: MELK
[9] = tested on: MERTK
[10] = tested on: MET
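Note: KINOMEscan kinase panel screen.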

SMILES | %Inh [1] [%] | %Inh [2] [%] | %Inh [3] [%] | %Inh [4] [%] | %Inh [5] [%] | %Inh [6] [%] | %Inh [7] [%] | %Inh [8] [%] | %Inh [9] [%] | %Inh [10] [%]
CNCc1ccc2nc(NC(=O)c3ccc(C(C)(C)C)cc3)cn2c1 | 50 | 32 | 27 | 8 | 30 | 34 | 11 | 0 | 5 | 6
Cc1ccccc1-c1cc(-c2c[nH]nc2-c2ccccn2)ccn1 [GW680061] | 6 | 0 | 0 | 0 | 4 | 5 | 0 | 0 | 16 | 0
Cc1ccc(NC(=O)Nc2ccccc2F)cc1-c1ccc(C(=O)Nc2ccncc2)cc1 [GSK1398477] | 0 | 0 | 0 | 0 | 26 | 37 | 0 | 14 | 31 | 0
Nc1nccc(-c2c(-c3ccc(F)cc3)ncn2C2CCN(Cc3ccccc3)CC2)n1 [SB-219980] | 4 | 7 | 9 | 19 | 38 | 28 | 21 | 15 | 0 | 0
Cl.Cl.Cl.N#Cc1ccc(CCNc2nccc(-c3cccc(CN4CCNCC4)c3)n2)cc1 [GSK2137462] | 0 | 0 | 0 | 5 | 20 | 35 | 7 | 38 | 20 | 0
CS(=O)(=O)CCNCc1nc(-c2ccc3ncnc(Nc4ccc5c(cnn5Cc5ccccc5)c4)c3c2)cs1.Cl.Cl [GW569716] | 32 | 0 | 0 | 0 | 0 | 99.6 | 0 | 0 | 0 | 0
O=C(Nc1n[nH]c2nc(-c3cccs3)c(Br)cc12)C1CC1 [SB-735297] | 26 | 0 | 0 | 34 | 99.3 | 68 | 0 | 15 | 15 | 0
O=C1NC(=O)C(c2ccc(Cl)cc2)=C1Nc1cccc(Cl)c1 [SB-317651] | 23 | 0 | 13 | 27 | 0 | 4 | 3 | 16 | 2 | 0
COc1ccc(-c2coc3ccc(-c4nnc(C)o4)cc23)cc1 | 0 | 0 | 4 | 0 | 1 | 0 | 0 | 0 | 8 | 0
O=C(Nc1n[nH]c2nc(-c3ccco3)c(Br)cc12)C1CCN(Cc2ccccc2)C1.O=C(O)[C@H](O)[C@@H](O)C(=O)O (centres unmarked) [SB-742034] | 13 | 1 | 25 | 21 | 20 | 32 | 16 | 2 | 0 | 0
CCCCc1nn2ncccc2c1-c1ccnc(NC2CC2)n1 [GW684374] | 0 | 0 | 0 | 8 | 7 | 9 | 10 | 15 | 5 | 0
FC(F)(F)c1ccccc1-c1cc(-c2c[nH]nc2-c2ccccn2)ccn1 [GW679396] | 4 | 0 | 0 | 0 | 16 | 0 | 0 | 0 | 26 | 0
O=C(Nc1n[nH]c2nc(-c3cccs3)c(Br)cc12)C1CCCC1 [SB-743341] | 12 | 15 | 14 | 18 | 23 | 31 | 0 | 0 | 0 | 0
COc1cccc(NC(=O)Nc2ccc(C)c(-c3ccc(C(=O)Nc4ccncc4)cc3)c2)c1 [GSK1398474] | 0 | 0 | 0 | 0 | 42 | 8 | 0 | 0 | 35 | 16
COc1ccc(Nc2nccc(NCCNC(=O)Nc3cc(C)ccc3C)n2)cc1 [GSK1379899] | 0 | 0 | 0 | 0 | 0 | 66 | 0 | 0 | 11 | 0
O=c1cc(N2CCOCC2)nc2n(Cc3cccc(Cl)c3Cl)c3ccccc3n12 [GSK2299009] | 0 | 0 | 0 | 0 | 34 | 75 | 0 | 89 | 41 | 0
COC(=O)C(Cc1ccccc1)NC(=O)NC1CCN(c2ccnc(Nc3ccc(F)cc3)n2)C1 (centres unmarked) [GSK1379714] | 42 | 35 | 0 | 31 | 0 | 54 | 4 | 40 | 0 | 0
CS(=O)(=O)Cc1ccc(Nc2nccc(-c3c(-c4cccc(NC(=O)C5CCCCC5)c4)nn4ncccc34)n2)cc1 [GSK350559] | 39 | 32 | 19 | 42 | 16 | 98.3 | 0 | 0 | 12 | 10
Cn1cncc1C(=O)NC1CCN(c2ccnc(Nc3ccc(F)cc3)n2)C1 (centres unmarked) [GSK1379717] | 0 | 0 | 0 | 11 | 28 | 3 | 0 | 0 | 5 | 0
Nc1cccc(-c2ccc3c(N)n[nH]c3c2)n1 [GSK2192730] | 0 | 3 | 22 | 3 | 1 | 31 | 18 | 0 | 0 | 0
O=c1cc(N2CCOCC2)nc2n(Cc3ccccc3F)ccn12 [GSK2297428] | 0 | 0 | 0 | 0 | 0 | 0 | 0 | 0 | 42 | 0

SMILES | %Inh [1] [%] | %Inh [2] [%] | %Inh [3] [%] | %Inh [4] [%] | %Inh [5] [%] | %Inh [6] [%] | %Inh [7] [%] | %Inh [8] [%] | %Inh [9] [%] | %Inh [10] [%]
CC[C@@H]1CO[C@H](C(=O)Nc2ccccc2)CN1c1cc(-c2ccc3c(N)n[nH]c3c2)nc(NC)n1 [GSK2376236] | 0 | 5 | 13 | 0 | 0 | 0 | 0 | 56 | 3 | 0
O=C1NC(=O)C(c2ccc(Cl)cc2)=C1Nc1ccc(O)cc1 [SB-340867] | 24 | 0 | 0 | 9 | 0 | 8 | 0 | 1 | 0 | 0
Cc1nccc(-c2c(-c3ccc(F)cc3)ncn2CCCN2CCOCC2)n1.Cl [SB-282975] | 71 | 1 | 33 | 2 | 9 | 19 | 0 | 19 | 24 | 0
Cc1cccc2c(-c3ccncn3)c(-c3ccc(F)cc3)nn12 [GW515532] | 7 | 0 | 0 | 0 | 19 | 10 | 0 | 0 | 15 | 0
CC(=O)c1c(C)c2cnc(Nc3ccn(C)n3)nc2n(C2CCCC2)c1=O | 0 | 0 | 0 | 13 | 0 | 0 | 4 | 1 | 0 | 0
CC(C)c1ccc(O)cc1Nc1ccnc2ccc(C(F)(F)F)cc12 [GW482059] | 0 | 0 | 0 | 0 | 22 | 1 | 0 | 5 | 13 | 0
Fc1ccc(-c2nn3cccc(F)c3c2-c2ccncc2)cc1 [GW475620] | 0 | 0 | 0 | 0 | 29 | 8 | 0 | 41 | 3 | 0
NS(=O)(=O)c1cccc(N/C=C2\C(=O)Nc3ccc(S(=O)(=O)Cc4c(Cl)cccc4Cl)cc32)c1 [GSK398099] | 0 | 0 | 0 | 1 | 23 | 14 | 0 | 0 | 0 | 23
CS(=O)(=O)CCNCc1nc(-c2ccc3ncnc(Nc4ccc(OCc5ccccc5)c(Cl)c4)c3c2)cs1.Cl [GW582764] | 43 | 0 | 0 | 0 | 16 | 84 | 0 | 0 | 9 | 0
CNc1nc(-c2ccc3c(N)n[nH]c3c2)cc(N2C[C@@H](C(=O)Nc3ccccc3)CC[C@H]2C)n1 [GSK2298859] | 0 | 0 | 0 | 0 | 7 | 7 | 0 | 58 | 35 | 0
COC(=O)c1cccc(NC(=O)NC2CCN(c3ccnc(Nc4ccc(OC)cc4)n3)C2)c1 (centres unmarked) [GSK1379746] | 13 | 0 | 0 | 0 | 34 | 33 | 0 | 0 | 22 | 0
CNC(=O)c1ccc(C)c(-n2c(C)cc(OCc3ccc(F)cc3F)c(Br)c2=O)c1 | 0 | 0 | 0 | 0 | 0 | 0 | 0 | 14 | 0 | 0
COc1ccc(Nc2nccc(N3CCC(NC(=O)C(C)c4ccc(Cl)cc4)CC3)n2)cc1 (centres unmarked) [GSK1379812] | 0 | 0 | 0 | 0 | 5 | 10 | 0 | 0 | 22 | 0
COc1ccc(Nc2nccc(-c3ccc(NC(=O)c4cc5cc(F)ccc5[nH]4)cc3)n2)cc1 [GSK1229496] | 0 | 0 | 0 | 20 | 0 | 6 | 0 | 0 | 18 | 0
CNc1cc(-c2ccc3c(N)n[nH]c3c2)nc(N)n1 [GSK2224810] | 18 | 2 | 0 | 0 | 18 | 37 | 14 | 48 | 31 | 0
CCc1ccc(-c2ccc3c(c2)-c2n[nH]cc2S(=O)(=O)N3C)cc1 | 0 | 10 | 86 | 13 | 0 | 8 | 0 | 9 | 0 | 0
Cn1cncc1-c1cc2c(Nc3ccc(OCc4ccccc4)cc3)ncnc2cn1 [GW281179] | 0 | 11 | 5 | 0 | 24 | 99.2 | 0 | 0 | 0 | 0
Cc1ccc(-c2nc(Nc3ccncc3)c3ccccc3n2)s1 [GSK189015] | 0 | 11 | 1 | 0 | 11 | 17 | 0 | 0 | 11 | 10
Cc1ccccc1Cn1ccn2c(=O)cc(N3CCOCC3)nc12 [GSK2269905] | 0 | 0 | 0 | 0 | 27 | 13 | 0 | 0 | 25 | 0
Fc1ccc(-c2nc3n(c2-c2ccncc2)CCS3)cc1 [GI98581] | 0 | 0 | 0 | 0 | 12 | 14 | 0 | 5 | 12 | 0
